Inconclusive results are not listed. The source made the active and inactive calls. The call rests on the fitted dose curve; in most records, active means well fitted inhibition curve with a large enough effect; inconclusive means small, poorly fitted or top-dose-only effect; inactive means flat fitted curve, though single readings scatter.
system: HACAT; test: qHTS assay to identify novel small-molecules to repurpose for Merkel cell carcinoma treatment (AID 1296009); settings: MCC and control cell lines, CellTiter-Glo viability, 72 h; at 44.8 µM (top of the series) unless noted; further: nearly all actives have a fitted effect of over 60% in size
In short: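 72 hr, 37 degree celsius; NPC 8-pt / MIPE 11-pt dose response; compound pinned in DMSO; CellTiter-Glo, 10 min RT, luminescence; normalized to no-cell and DMSO controls.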

Row | SMILES | outcome
1 | Oc1ccc2c(-c3c(-c4ccccn4)nn4c3CCC4)ccnc2c1 | inactive
2 | C=C1C(=O)O[C@@H]2CC(C)=C([C@@H](C)CCCOC(C)=O)[C@@H](O)[C@H]12 | inactive
3 | COC(=O)c1[nH]c(=O)c2ccccc2c1-c1ccc[nH]1 | inactive
4 | C[C@@H]1O[C@@H](O[C@@H]2[C@@H](O)[C@H](O[C@H]3[C@H](O[C@H]4CC[C@@]5(C)C(CC[C@]6(C)C5CC=C5[C@@H]7CC(C)(C)CC[C@]7(C(=O)O[C@@H]7O[C@H](CO)[C@@H](O)[C@H](O)[C@H]7O)CC[C@]56C)C4(C)C)O[C@H](C(=O)O)[C@@H](O)[C@@H]3O)OC[C@H]2O)[C@H](O)[C@H](O)[C@H]1O (stereo partly drawn) | inactive [at 9.27 µM]
5 | CC1(C)O[C@H]2CC(=O)OC[C@@]23C1=C(O)C(=O)[C@]1(C)C3CC[C@@]2(C)[C@H](c3ccoc3)OC(=O)[C@H]3O[C@]321 (stereo partly drawn) | inactive [at 17.4 µM]
6 | CC1(C)CC[C@]2(C(=O)O)CC[C@]3(C)C(=CCC4[C@@]5(C)C[C@@H](O)[C@H](O)[C@@](C)(CO)C5CC[C@]43C)C2C1 (stereo partly drawn) | inactive [at 17.4 µM]
7 | C[C@@H]1O[C@@H](O[C@H]2[C@H](O[C@H]3[C@H](O[C@H]4CC[C@@]5(C)C(CC[C@]6(C)C5CC=C5[C@@H]7CC(C)(C)C[C@@H](O)[C@]7(C)CC[C@]56C)[C@@]4(C)CO)O[C@H](C(=O)O)[C@@H](O)[C@@H]3O)O[C@H](C(=O)O)[C@H](O)[C@@H]2O)[C@H](O)[C@H](O)[C@H]1O (stereo partly drawn) | inactive [at 9.27 µM]
8 | Cc1sc(C)c(C(=O)NC2(c3ccc(C(=O)O)cc3)CC2)c1Cc1ccc(C(F)(F)F)cc1 | inactive
